ClpP mod = qHTS Assay for Activators of ClpP. purified B. subtilis ClpP, FRET peptide cleavage, 20 min. AID 651965, 2013. Potency, µM (titrated, usually from 57.5 µM), inactives show at the highest dose activity change, negative = active. ATP-dependent Clp protease proteolytic subunit (Bacillus subtilis (strain 168)), P80244. actives 1.9% (n = 340,000); active means well fitted falling curve with a large enough effect; inconclusive means small, poorly fitted or top-dose-only effect; inactive means no such curve, though single readings can be large or run the other way; further: potency means the concentration at half of the fitted maximal effect; the source files actives as falling curves though it sought activators and does not explain the sign; nearly all actives have a fitted effect of over 65% in size
Target sequence (P80244 whole entry, looked up): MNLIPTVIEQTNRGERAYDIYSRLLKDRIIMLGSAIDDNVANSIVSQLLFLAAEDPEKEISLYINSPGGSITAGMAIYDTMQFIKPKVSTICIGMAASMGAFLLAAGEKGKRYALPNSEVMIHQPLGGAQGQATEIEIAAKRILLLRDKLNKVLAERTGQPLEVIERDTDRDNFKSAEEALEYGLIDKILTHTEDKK
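FRET quenching reversal measured ClpP activation: 10 microg/mL B. subtilis ClpP at pH 8 with the FRET-FV decapeptide, read at 430 nm after 320 nm excitation. The 20-min minus 0-min signal was scaled between DMSO/no-enzyme wells and ADEP (5.8 microM final).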
DRD3 antagonist = antagonists of human D3 dopamine receptor; actives 2.5% (n = 360,000); D3R cells, DiscoveRx beta-arrestin luminescence, antagonist mode; stronger effect = lower value; AID 652054; max response, negative = inhibition, %; in the data active means max response below about -50%; inconclusive means no clear call, values can overlap the other calls; further: on the % scale 0 is the no-effect control and ±100 the full control effect
Target sequence (P35462 whole entry, looked up): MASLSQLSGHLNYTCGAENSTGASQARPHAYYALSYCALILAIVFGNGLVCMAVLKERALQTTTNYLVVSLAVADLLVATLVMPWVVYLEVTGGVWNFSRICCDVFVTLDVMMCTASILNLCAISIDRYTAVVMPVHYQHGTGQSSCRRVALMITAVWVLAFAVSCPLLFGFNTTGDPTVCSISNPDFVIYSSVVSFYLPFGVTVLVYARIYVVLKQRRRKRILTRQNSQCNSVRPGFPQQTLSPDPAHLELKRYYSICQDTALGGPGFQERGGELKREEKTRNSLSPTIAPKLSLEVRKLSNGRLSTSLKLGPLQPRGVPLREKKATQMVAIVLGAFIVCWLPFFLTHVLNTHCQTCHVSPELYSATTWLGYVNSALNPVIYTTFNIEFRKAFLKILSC
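Cells plated overnight at 1500 cells/well, then exposed to library compounds with dopamine controls for 90 minutes at 37 degrees C. DiscoveRx reagent added for 30–60 minutes at room temperature; luminescence read, quantitative HTS format.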
DT40 TDP1 no CPT = qHTS for Inhibitors of human tyrosyl-DNA phosphodiesterase 1 (TDP1): qHTS in cells in absence of CPT | Potency, µM (series often up to 46.2 µM), without a hit: at the top dose activity change, negative = growth inhibition, usual class: inhibitors | DT40 Tdp1-/- hTDP1 cells, no CPT, ATP luminescence, 48 h | actives 15% (n = 420,000); further: potency means the concentration at half of the fitted maximal effect; on the % scale 0 is the no-effect control and ±100 the full control effect; nearly all actives have a fitted effect of over 55% in size
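Cells were dispensed at 400 per well, compounds added by pin tool, plates incubated ≥48 hr at 37 °C, then CellTiter-Glo added for 30 min at room temperature before luminescence reading. Line: DT40 Tdp1-/- complemented with hTDP1; camptothecin omitted.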
DRD3 agonist = agonists of human D3 dopamine receptor; actives 0.58% (n = 410,000); max activation, %; D3R DiscoveRx beta-arrestin cells, luminescence, 90 min; in the data active means max activation above about 30%; further: 0% is about no effect
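Agonist mode: compounds and dopamine controls were applied to plated cells for 90 min at 37 degrees C after an overnight attachment at 1500 cells/well. Luminescent read-out followed 30 - 60 minutes at room temperature with DiscoveRx detection reagent.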
IL-1B inflam inh = blocks inflammasome-driven IL-1 beta release; THP-1 LPS/ATP IL-1B secretion, AlphaLISA, 16 h; stronger effect = lower value; activity change, % at 57.5 µM; actives 4.7% (n = 360,000); in the data active means activity change below about -50%; inconclusive means mostly about -30% to -49%; further: on the % scale 0 is the no-effect control and ±100 the full control effect
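Secreted IL-1B measured by AlphaLISA bead assay after 16 h compound exposure of THP-1 cells; compounds (final up to 57.5 uM) added 1 h before LPS (250 ng/mL) and ATP (1.25 mM) stimulation; lower signal means less secretion.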
TDP1 cell CPT = DT40-hTDP1 cell growth loss with CPT. chicken DT40 Tdp1-/-;hTDP1 cells + 20 nM CPT, ATP luminescence, 48 h. Potency, µM (doses to about 46.2 µM), without a hit: at the top dose activity change, negative = growth inhibition, hits mostly inhibitors. actives 12% (n = 420,000). AID 686979; further: potency means the concentration at half of the fitted maximal effect; on the % scale 0 is the no-effect control and ±100 the full control effect; nearly all actives have a fitted effect of over 55% in size
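Chicken DT40 Tdp1-/- cells stably complemented with human TDP1 were seeded at 400 cells/well in medium containing 20 nM camptothecin, exposed to pin-transferred compounds, and grown at 37 °C for at least 48 hr. Viability was read as ATP luminescence.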
Starred values were filed as active, the others as inactive; ? = inconclusive; · = not tested or not shown. This is a sample that favours compounds with a hit; in the whole collection about 21% have one here. Unless noted, the call rests on the fitted dose curve; in most records, active means well fitted inhibition curve with a large enough effect; inconclusive means small, poorly fitted or top-dose-only effect; inactive means flat fitted curve, though single readings scatter.

SMILES | ClpP mod | DRD3 antagonist | DT40 TDP1 no CPT | DRD3 agonist | IL-1B inflam inh | TDP1 cell CPT
Cc1cccc(N2CC(C(=O)NCCC3=CCCCC3)CC2=O)c1C (centres undefined) | -3% | 13 | ? | -3 | 7 | ?
C[C@@]1(C(=O)O)NCCc2cc(O)c(O)cc21 | · | · | 11µM* | · | · | 11µM*
Cc1ccc(N2C(=O)c3ccccc3NC2C(C)Cc2ccc3c(c2)OCO3)cc1 (centres undefined) | 32µM* | 40 | ? | 3 | -29 | ?
Oc1ccc(-c2nc3ccccn3c2NCc2ccc3c(c2)OCO3)cc1 | ? | 5 | ? | 2 | -16 | ?
O=C(Cn1cnc2c(oc3nc4c(cc32)CCCC4)c1=O)Nc1cccc(Cl)c1 | · | -6 | 12µM* | -21 | 8 | 23µM*
O=C(CSc1nccc(=O)[nH]1)Nc1ccc(N2CCOCC2)cc1 | -2% | -22 | 1% | -10 | 0 | -5%
Cc1ccc(C(=O)OC(C(=O)Nc2ccc(Cl)cc2C(F)(F)F)c2ccccc2)cc1 (centres undefined) | 1% | -23 | 23µM* | 8 | 14 | ?
COc1ccc(-n2ncc(C(=O)N3CCN(C4CCCCC4)CC3)c2C2CCN(C(=O)OC(C)(C)C)CC2)cc1 | 1% | · | 21µM* | 5 | · | ?
COc1cccc(CNC(=O)c2nn(-c3ccc(C)cc3)c(=O)c3c2c2ccccc2n3C)c1 | -12% | · | ? | 6 | · | ?
COc1cccc([C@@H]2CC=C(C(=O)O)[C@H](c3cccc(Cl)c3)N2S(=O)(=O)c2ccc(C)cc2)c1 | 2% | 0 | -30% | -14 | 13 | -18%
CC1(C(=O)Nc2ccc3c(c2)OCO3)CCN1Cc1cccc2c1OCO2 (centres undefined) | 0% | 14 | ? | 4 | -19 | ?
CCOC(=O)c1ccc(NC(=S)N(CCCN2CCCC2)Cc2cccs2)cc1 | · | -21 | ? | -13 | 12 | ?
CC(=O)Nc1ccc(N/C=C/C(=O)c2ccc(C)cc2)cc1 | -3% | -2 | 11% | 9 | -16 | 3%
CCOc1ccc(N(C(C)C(=O)NCc2ccco2)S(C)(=O)=O)cc1 (centres undefined) | -3% | -21 | -13% | -6 | 23 | -28%
Cc1cccn(Cc2c(Cl)cccc2Cl)c1=O | · | 8 | ? | -2 | 38 | 7%
COc1ccc(OC)c(CCNC(=O)c2cc3c(=O)n(C)c4ccccc4c3n2C)c1 | -19% | · | 23µM* | 1 | · | ?
COC(=O)c1c(C)oc2ccc(N(C(=O)c3ccncc3)S(=O)(=O)c3cc(C)c(C)cc3C)cc12 | 1% | · | 5.2µM* | 9 | · | 10µM*
COc1cccc(NC(=O)CSc2ncc(S(=O)(=O)c3ccc(C)c(C)c3)c(=O)[nH]2)c1 | -2% | · | · | -2 | · | ·
CCOc1ccc(CNC(=O)C2CCCN(S(=O)(=O)c3ccc4c(c3)CCCC(=O)N4)C2)cc1 (centres undefined) | 1% | · | · | 5 | · | ·
O=C(Oc1c(CN2CCOCC2)cc(Cl)c2cccnc12)c1ccccc1F | · | -85* | 4.6µM* | -21 | 32 | 3.7µM*
CC(C)c1ccc2occ(CC(=O)Nc3ccccc3Cl)c2c1 | 0% | · | ? | 0 | · | -15%
O=C(O)c1ccc(/C=C2\CCCc3c2nc2ccccc2c3C(=O)O)cc1 | · | 8 | -9% | -5 | 10 | -16%
O=C(NC(=S)NC(c1ccccc1)c1ccncc1)c1ccccc1 (centres undefined) | -2% | 67 | 12µM* | 2 | -79* | 15µM*
CC(=O)O[C@H]1C2OC(=O)C(C)=C2[C@@H]2OC(=O)[C@]3(CCC4OC41C)OC23 (some centres undefined) | 1% | 0 | ? | -7 | -72* | 15µM*
CCOc1ccc(NC(=O)C(=O)NCCN2CCN(C(=O)c3ccc(C)cc3)CC2)cc1 | · | -60* | -27% | -22 | -1 | -17%
SMILES | ClpP mod | DRD3 antagonist | DT40 TDP1 no CPT | DRD3 agonist | IL-1B inflam inh | TDP1 cell CPT
N#C/C(=C\c1c[nH]c2ccccc12)C(=O)Nc1ncc(Cc2ccc(Cl)cc2Cl)s1 | 1% | ? | 16µM* | 1 | -61* | ?
CCOC(=O)c1cccc(Nc2nc(C(=O)OCC)nc3ccccc23)c1 | -6% | · | 3.3µM* | 13 | · | 4.1µM*
Cc1nn(C)c2c1c(C(F)(F)F)cc(=O)n2C(C)C(=O)Nc1ccccc1F (centres undefined) | ? | · | -26% | 2 | · | ?
Cc1ccc(-c2cn3c(n2)sc2cc(C(=O)NC4CCCc5ccccc54)ccc23)cc1 (centres undefined) | ? | · | 13µM* | 7 | · | 13µM*
COc1ccc(NC(=O)Cn2nnc(-c3ccccc3NC(=O)c3ccco3)n2)cc1 | -10% | 64 | 2.6µM* | 4 | -2 | 2.9µM*
Cc1ccc(-c2csc(NCCc3nc4cc(Cl)c(Cl)cc4n3CCCO)n2)cc1 | -2% | 5 | ? | 70* | -56* | ?
O=C(Nc1cccc(O)c1)c1c(O)c2ccccc2[nH]c1=O | -2% | 3 | ? | -2 | 3 | 18µM*
COc1ccc(CCN2C(=O)C3C4CC(C5C(C(N)=O)=NOC45)C3C2=O)cc1OC (centres undefined) | 2% | -13 | -16% | -1 | 0 | -5%
COc1ccc(-c2cccc(-c3cc(=O)oc4cc(OC)cc(OC)c34)c2)cc1 | ? | 6 | 0.65µM* | -7 | 78 | 1.3µM*
COc1ccc(NC(=O)CCC(=O)Nc2nnc(C3CCCCC3)s2)c(OC)c1 | -5% | -11 | 4% | -4 | 0 | -4%
CC(C)c1nc2ccccc2n1CC(O)COC1CCCCC1 (centres undefined) | · | -8 | 16µM* | 5 | 15 | ?
CC(=O)O[C@@]1(C(C)=O)CCC2C3C=C(Cl)C4=CC(=O)C5CC5[C@@]4(C)C3CC[C@]21C (some centres undefined) | · | · | 21µM* | · | · | 21µM*
Cn1ccnc1SCCNC(=O)CCc1nnc(CCc2ccccc2)o1 | · | -2 | ? | -11 | 2 | 34%
O=C(O)c1cccc(Nc2nc(-c3cc4ccccc4oc3=O)cs2)c1 | ? | 7 | -3% | 4 | -6 | 4%
O=C(c1ccco1)N(Cc1cccc(Cl)c1)C1CCS(=O)(=O)C1 (centres undefined) | 3% | 5 | 1% | -14 | 0 | 1%
Cc1cccc(C)c1-n1nnnc1C(C1CC1)N1CCN(C/C=C/c2ccccc2)CC1 (centres undefined) | -4% | -79* | ? | 1 | -21 | ?
O=C(Nc1ccc([N+](=O)[O-])cc1)c1cc(Cl)sc1Cl | -1% | -12 | ? | 2 | -6 | ?
